# Data reported in article PMC7862700, “An all-to-all approach to the identification of sequence-specific readers for epigenetic DNA modifications on cytosine”.
# Legend:
# Assay in all cases: DAPPL (digital affinity profiling via proximity ligation, sequencing); 10 mM Tris-HCl pH 7.5, 50 mM NaCl, 1 mM DTT, 4% glycerol, room temperature, 30 min; GST-TFs on glutathione beads, 16-mer random dsDNA library, 0.1% formaldehyde crosslink after washing; high values mean tight binding
# Settings in all cases: protein: recombinant; tags: N-terminal GST; dsDNA, one strand shown
# [1] = target: T1, ELK1 (Homo sapiens, UniProt P19419 1-428)
# T1 sequence: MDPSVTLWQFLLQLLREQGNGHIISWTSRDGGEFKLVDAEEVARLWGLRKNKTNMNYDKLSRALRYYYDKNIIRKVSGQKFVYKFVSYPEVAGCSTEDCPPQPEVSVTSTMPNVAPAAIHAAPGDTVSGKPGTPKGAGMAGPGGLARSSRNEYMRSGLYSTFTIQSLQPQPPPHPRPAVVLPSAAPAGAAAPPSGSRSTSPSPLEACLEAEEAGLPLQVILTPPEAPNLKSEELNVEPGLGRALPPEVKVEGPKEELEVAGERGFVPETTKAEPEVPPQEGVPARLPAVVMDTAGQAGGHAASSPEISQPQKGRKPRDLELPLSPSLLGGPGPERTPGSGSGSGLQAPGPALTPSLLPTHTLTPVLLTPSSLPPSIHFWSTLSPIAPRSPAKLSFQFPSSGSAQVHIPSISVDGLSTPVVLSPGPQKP
# In short: (§1)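 A tag-only sample was pooled with DNA-barcoded human transcription factors that had been expressed in yeast as GST fusions and captured on glutathione beads. The pools were incubated for 30 min at room temperature with 200 nmole of a random double-stranded 16-mer DNA library in Tris/NaCl/DTT/glycerol buffer, then washed, crosslinked with 0.1% formaldehyde, proximity-ligated (BsaI/T4 ligase, 1 h, 37 °C), PCR-amplified and sequenced on an Illumina NextSeq500. Binding signal is each hexamer's read frequency for a factor divided by its frequency for the tag-only sample.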
# [2] = target: T2, GABPA (Homo sapiens, UniProt Q06546 1-454)
# T2 sequence: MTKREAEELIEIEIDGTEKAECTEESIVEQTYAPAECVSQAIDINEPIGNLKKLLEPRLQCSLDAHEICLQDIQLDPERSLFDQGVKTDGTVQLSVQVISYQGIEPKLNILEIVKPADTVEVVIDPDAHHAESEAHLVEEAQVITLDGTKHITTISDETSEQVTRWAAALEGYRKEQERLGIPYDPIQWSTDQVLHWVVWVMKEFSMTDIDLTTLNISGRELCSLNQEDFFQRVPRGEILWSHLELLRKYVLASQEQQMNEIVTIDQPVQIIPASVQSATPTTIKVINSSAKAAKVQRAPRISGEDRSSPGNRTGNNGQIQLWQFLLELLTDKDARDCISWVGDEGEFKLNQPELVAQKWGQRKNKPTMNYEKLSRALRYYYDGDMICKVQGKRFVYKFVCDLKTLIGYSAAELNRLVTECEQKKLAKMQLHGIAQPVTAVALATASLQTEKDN
# In short: as §1
# [3] = target: T3, ERG (Homo sapiens, UniProt P11308 1-479)
# T3 sequence: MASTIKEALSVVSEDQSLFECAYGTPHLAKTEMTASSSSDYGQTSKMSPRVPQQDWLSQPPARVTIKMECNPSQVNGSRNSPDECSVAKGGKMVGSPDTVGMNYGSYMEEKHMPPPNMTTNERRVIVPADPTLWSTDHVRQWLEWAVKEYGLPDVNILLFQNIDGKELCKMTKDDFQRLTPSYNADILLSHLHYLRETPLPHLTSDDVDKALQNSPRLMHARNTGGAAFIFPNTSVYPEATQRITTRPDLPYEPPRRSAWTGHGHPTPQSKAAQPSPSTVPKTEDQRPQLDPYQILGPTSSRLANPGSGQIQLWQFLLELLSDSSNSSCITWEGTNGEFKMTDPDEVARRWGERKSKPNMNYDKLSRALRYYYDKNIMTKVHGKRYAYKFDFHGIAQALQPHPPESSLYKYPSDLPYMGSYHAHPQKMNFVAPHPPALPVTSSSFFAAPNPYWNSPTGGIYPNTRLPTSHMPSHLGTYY
# In short: as §1
# [4] = target: ELF1 (Homo sapiens, UniProt P32519 1-619)
# In short: as §1
# [5] = target: T4, EHF (Homo sapiens, UniProt Q9NZC4 1-300)
# T4 sequence: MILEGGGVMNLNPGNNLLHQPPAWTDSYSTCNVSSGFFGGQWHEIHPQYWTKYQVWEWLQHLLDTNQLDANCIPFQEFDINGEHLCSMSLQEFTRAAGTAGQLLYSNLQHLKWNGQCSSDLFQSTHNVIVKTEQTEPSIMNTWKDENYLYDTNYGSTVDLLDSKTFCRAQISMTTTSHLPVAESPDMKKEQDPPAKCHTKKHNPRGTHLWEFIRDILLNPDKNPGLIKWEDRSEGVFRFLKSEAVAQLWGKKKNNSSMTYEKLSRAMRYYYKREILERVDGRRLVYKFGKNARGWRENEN
# In short: as §1
# [6] = target: SPIB (Homo sapiens, UniProt Q01892 1-262)
# In short: as §1
# [7] = target: T5, FEV (Homo sapiens, UniProt Q99581 1-238)
# T5 sequence: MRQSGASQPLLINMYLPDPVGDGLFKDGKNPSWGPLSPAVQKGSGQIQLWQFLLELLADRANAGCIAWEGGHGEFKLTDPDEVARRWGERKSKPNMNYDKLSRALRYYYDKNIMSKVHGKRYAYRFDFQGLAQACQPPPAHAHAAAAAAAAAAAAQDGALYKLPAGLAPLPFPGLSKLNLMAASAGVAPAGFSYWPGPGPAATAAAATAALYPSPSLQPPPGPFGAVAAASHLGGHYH
# In short: as §1
# [8] = target: ETV5 (Homo sapiens, UniProt P41161 1-510)
# In short: as §1
# [9] = target: ELF4 (Homo sapiens, UniProt Q99607 1-663)
# In short: as §1
# [10] = target: T6, ELK4 (Homo sapiens, UniProt P28324-2 1-405)
# T6 sequence: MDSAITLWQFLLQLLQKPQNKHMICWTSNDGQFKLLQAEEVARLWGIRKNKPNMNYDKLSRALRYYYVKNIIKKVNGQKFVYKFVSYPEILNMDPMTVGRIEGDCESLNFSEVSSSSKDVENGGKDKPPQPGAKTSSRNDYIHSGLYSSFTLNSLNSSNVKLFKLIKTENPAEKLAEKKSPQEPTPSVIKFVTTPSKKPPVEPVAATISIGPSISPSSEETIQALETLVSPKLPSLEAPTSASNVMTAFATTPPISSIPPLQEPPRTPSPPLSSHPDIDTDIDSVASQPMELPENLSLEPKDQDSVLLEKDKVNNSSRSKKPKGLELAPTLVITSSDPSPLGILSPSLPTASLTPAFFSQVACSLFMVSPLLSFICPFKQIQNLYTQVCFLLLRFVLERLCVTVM
# In short: as §1
# [11] = target: T7, ETV2 (Homo sapiens, UniProt O00321 1-342)
# T7 sequence: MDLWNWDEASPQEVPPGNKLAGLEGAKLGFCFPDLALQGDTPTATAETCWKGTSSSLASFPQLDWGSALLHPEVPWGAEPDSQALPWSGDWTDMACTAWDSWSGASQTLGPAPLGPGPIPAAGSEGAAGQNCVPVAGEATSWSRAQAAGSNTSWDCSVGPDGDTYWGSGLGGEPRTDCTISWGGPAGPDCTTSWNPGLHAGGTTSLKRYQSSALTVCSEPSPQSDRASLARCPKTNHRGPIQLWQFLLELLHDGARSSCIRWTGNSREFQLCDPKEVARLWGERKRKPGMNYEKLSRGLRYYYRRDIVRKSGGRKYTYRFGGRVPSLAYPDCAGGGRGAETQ
# In short: as §1
# [12] = target: T8, ELF3 (Homo sapiens, UniProt P78545 1-371)
# T8 sequence: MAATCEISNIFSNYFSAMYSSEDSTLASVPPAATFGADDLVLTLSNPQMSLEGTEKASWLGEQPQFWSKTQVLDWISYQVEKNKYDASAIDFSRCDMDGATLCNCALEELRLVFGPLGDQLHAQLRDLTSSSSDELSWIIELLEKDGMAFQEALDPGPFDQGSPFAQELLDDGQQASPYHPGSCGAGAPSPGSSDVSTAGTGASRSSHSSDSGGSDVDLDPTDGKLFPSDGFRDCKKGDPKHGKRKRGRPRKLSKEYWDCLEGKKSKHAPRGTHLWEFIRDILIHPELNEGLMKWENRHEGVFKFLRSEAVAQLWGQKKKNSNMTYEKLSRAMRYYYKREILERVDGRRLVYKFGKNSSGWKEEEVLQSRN
# In short: as §1
# [13] = target: ETV1 (Homo sapiens, UniProt P50549 1-477)
# In short: as §1
# [14] = target: T9, ERF (Homo sapiens, UniProt P50548 1-548)
# T9 sequence: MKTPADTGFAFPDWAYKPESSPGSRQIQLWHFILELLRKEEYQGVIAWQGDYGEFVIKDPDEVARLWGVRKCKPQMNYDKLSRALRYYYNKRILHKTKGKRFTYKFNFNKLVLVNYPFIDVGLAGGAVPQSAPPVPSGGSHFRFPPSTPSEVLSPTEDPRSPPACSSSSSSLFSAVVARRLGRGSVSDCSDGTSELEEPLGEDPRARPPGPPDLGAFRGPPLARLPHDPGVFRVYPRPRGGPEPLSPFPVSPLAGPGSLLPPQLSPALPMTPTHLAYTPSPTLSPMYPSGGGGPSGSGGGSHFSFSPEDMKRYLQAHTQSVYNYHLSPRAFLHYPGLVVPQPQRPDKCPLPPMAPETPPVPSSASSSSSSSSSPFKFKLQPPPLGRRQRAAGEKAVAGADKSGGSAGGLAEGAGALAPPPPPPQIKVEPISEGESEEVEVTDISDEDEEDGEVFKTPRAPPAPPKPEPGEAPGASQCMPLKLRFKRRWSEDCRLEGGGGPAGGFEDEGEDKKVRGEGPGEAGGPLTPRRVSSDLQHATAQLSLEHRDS
# In short: as §1
# [15] = target: T10, ETV3L (Homo sapiens, UniProt Q6ZN32 1-361)
# T10 sequence: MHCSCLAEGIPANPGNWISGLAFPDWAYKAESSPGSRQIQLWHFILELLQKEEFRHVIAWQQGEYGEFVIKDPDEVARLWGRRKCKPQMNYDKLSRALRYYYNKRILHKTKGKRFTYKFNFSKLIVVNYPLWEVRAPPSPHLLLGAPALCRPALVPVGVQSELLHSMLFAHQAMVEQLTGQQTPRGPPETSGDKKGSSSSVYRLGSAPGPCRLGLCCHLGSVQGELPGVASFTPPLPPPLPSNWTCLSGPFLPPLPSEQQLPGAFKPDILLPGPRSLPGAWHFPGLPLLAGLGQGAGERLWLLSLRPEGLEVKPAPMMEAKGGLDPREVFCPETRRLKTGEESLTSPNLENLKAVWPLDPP
# In short: as §1
# [16] = target: T11, ETS2 (Homo sapiens, UniProt P15036 1-469)
# T11 sequence: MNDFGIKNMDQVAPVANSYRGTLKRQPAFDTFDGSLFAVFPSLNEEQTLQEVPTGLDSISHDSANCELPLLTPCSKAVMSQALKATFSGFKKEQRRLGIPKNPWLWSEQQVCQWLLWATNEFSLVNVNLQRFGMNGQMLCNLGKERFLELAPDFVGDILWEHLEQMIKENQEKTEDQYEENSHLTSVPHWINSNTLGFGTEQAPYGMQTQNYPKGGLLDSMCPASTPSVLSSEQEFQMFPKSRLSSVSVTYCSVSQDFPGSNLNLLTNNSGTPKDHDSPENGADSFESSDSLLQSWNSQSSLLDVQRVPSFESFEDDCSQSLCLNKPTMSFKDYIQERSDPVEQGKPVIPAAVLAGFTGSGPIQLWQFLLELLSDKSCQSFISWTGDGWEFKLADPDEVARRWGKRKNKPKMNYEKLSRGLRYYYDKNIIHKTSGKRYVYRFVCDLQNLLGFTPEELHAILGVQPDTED
# In short: as §1
# [17] = target: T12, ETV7 (Homo sapiens, UniProt Q9Y603 1-341)
# T12 sequence: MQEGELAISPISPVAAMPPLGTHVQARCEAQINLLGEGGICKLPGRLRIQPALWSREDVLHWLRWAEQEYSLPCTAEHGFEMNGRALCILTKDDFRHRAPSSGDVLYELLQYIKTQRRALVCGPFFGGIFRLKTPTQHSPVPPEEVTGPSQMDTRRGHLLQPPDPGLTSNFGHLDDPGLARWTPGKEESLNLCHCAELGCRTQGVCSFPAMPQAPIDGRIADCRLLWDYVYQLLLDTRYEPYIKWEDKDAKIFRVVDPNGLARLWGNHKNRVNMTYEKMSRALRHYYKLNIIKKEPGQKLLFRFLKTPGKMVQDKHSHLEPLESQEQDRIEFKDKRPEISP
# In short: as §1
# [18] = target: T13, ETV3 (Homo sapiens, UniProt P41162-2 1-143)
# T13 sequence: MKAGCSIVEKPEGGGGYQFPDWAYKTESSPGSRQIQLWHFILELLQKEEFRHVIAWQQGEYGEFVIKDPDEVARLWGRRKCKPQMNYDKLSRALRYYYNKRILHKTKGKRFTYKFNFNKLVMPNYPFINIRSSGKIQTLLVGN
# In short: as §1
# [19] = target: ETV6 (Homo sapiens, UniProt P41212 1-452)
# In short: as §1
# Sequence of SPIB (Q01892 whole entry): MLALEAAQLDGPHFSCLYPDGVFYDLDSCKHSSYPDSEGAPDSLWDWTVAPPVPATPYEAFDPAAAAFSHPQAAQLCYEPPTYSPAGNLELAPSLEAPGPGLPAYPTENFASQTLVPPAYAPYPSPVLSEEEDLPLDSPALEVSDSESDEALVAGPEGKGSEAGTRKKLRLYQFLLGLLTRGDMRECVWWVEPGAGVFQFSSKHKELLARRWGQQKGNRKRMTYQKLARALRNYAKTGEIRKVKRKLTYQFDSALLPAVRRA
# Sequence of ELF4 (Q99607 whole entry): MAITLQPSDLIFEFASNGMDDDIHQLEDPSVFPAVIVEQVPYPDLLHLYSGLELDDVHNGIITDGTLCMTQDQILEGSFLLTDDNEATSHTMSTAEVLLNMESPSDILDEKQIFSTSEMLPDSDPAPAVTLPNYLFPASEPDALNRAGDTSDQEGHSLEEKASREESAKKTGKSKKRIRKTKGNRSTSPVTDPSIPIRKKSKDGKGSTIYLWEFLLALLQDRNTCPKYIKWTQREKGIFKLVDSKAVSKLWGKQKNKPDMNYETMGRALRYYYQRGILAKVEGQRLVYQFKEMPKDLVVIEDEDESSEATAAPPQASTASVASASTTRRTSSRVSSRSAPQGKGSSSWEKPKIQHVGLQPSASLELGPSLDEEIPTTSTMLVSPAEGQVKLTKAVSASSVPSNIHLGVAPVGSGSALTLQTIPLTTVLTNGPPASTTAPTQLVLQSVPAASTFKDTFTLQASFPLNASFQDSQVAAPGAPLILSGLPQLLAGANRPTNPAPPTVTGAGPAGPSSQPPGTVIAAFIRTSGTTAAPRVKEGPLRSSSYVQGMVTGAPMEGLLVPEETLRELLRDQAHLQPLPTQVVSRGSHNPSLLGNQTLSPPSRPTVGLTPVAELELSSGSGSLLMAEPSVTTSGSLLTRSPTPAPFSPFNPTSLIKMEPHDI
# Sequence of ETV5 (P41161 whole entry): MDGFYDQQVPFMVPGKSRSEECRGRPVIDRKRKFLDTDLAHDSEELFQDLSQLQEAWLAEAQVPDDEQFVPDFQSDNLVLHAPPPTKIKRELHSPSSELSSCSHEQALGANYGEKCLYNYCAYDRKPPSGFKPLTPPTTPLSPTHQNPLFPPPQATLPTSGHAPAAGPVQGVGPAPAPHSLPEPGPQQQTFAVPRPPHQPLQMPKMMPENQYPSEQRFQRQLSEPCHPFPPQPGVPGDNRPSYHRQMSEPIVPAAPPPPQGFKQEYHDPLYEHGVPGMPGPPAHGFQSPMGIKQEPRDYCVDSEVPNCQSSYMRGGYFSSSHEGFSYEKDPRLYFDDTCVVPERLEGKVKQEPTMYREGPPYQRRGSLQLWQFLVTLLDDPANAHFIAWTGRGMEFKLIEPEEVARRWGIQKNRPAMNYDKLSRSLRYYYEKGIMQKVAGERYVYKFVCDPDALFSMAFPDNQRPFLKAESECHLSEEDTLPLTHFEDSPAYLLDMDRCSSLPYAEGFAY
# Sequence of ETV1 (P50549 whole entry): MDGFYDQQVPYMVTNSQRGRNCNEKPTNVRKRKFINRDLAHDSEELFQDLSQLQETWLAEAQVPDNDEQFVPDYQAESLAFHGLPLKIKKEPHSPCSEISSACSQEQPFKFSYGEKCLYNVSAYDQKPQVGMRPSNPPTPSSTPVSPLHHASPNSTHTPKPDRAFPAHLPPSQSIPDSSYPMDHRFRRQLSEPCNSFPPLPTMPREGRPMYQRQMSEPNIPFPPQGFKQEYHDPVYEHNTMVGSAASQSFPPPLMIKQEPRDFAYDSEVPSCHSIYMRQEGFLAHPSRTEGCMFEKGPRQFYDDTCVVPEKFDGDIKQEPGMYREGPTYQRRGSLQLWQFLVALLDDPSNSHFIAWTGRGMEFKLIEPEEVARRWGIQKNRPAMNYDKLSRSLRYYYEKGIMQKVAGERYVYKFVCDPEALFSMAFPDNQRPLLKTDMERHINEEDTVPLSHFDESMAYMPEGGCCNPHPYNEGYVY
# Sequence of ELF1 (P32519 whole entry): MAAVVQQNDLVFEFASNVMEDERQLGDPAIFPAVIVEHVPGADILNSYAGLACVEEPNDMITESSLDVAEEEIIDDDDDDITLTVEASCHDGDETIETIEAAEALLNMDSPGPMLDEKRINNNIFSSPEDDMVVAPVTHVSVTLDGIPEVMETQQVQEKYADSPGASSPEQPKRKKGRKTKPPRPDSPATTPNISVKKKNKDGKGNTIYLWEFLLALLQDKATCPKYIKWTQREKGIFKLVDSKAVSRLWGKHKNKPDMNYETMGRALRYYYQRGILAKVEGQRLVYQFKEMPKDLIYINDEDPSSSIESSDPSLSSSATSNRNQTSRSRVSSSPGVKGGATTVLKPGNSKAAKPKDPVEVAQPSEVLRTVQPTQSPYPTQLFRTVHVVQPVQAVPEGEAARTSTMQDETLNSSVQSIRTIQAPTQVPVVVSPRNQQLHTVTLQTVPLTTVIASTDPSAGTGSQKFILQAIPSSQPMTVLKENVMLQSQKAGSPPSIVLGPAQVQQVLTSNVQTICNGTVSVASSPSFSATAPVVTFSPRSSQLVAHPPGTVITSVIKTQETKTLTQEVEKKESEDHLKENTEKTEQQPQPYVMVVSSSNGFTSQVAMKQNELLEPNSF
# Sequence of ETV6 (P41212 whole entry): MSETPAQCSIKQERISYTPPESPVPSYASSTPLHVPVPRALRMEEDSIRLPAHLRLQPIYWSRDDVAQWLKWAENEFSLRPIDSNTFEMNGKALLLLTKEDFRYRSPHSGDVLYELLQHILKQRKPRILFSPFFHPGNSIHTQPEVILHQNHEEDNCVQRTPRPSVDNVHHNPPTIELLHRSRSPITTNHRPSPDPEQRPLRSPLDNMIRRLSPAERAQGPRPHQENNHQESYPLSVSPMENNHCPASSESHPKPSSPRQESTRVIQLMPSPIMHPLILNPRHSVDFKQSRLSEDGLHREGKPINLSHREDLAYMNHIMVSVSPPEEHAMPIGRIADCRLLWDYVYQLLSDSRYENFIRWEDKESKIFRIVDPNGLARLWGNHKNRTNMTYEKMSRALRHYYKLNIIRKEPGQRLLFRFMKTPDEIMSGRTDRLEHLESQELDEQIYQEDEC
sequence,measurement,setting,value
TGGCCG,binding signal,[1],"1.19 fold enrichment (6-mer frequency, TF over GST control)"
same,binding signal,[2],"1.15 fold enrichment (6-mer frequency, TF over GST control)"
same,binding signal,[3],"1.19 fold enrichment (6-mer frequency, TF over GST control)"
same,binding signal,[4],"1.08 fold enrichment (6-mer frequency, TF over GST control)"
same,binding signal,[5],"1.02 fold enrichment (6-mer frequency, TF over GST control)"
same,binding signal,[6],"1.17 fold enrichment (6-mer frequency, TF over GST control)"
same,binding signal,[7],"1.22 fold enrichment (6-mer frequency, TF over GST control)"
same,binding signal,[8],"1.17 fold enrichment (6-mer frequency, TF over GST control)"
same,binding signal,[9],"1.08 fold enrichment (6-mer frequency, TF over GST control)"
same,binding signal,[10],"1.06 fold enrichment (6-mer frequency, TF over GST control)"
same,binding signal,[11],"1.04 fold enrichment (6-mer frequency, TF over GST control)"
same,binding signal,[12],"1.14 fold enrichment (6-mer frequency, TF over GST control)"
same,binding signal,[13],"1.04 fold enrichment (6-mer frequency, TF over GST control)"
same,binding signal,[14],"1.05 fold enrichment (6-mer frequency, TF over GST control)"
same,binding signal,[15],"1.07 fold enrichment (6-mer frequency, TF over GST control)"
same,binding signal,[16],"1.06 fold enrichment (6-mer frequency, TF over GST control)"
same,binding signal,[17],"1.06 fold enrichment (6-mer frequency, TF over GST control)"
same,binding signal,[18],"1.11 fold enrichment (6-mer frequency, TF over GST control)"
same,binding signal,[19],"1.11 fold enrichment (6-mer frequency, TF over GST control)"
